Data as given in ChEMBL document CHEMBL1201862, “PubChem BioAssay data set” (2004).
In all, about 15,000 sequences went through this assay and about 620 (4.1%) were called active. No stated cut-off is given here; in the data, active = GI50 up to about 1.1 µM and inactive = higher. Only a sample is shown. Results with a measured potency or affinity are listed apart.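 Cultured in 96-well plates, cells were exposed to test compound for 48 hours across five concentrations. Abbreviation: GI50, concentration required for 50% inhibition of growth.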

What follows are substances tested on M19-MEL (assay: NCI tumour cell line growth inhibition, 48 h).

Row | Substance | GI50 [µM]
1 | [Bis(aminomethyl)ethylmethylsilane]tetrachloroplatinum(IV), CHEMBL2146192 | 1.52
2 | mu-(1,7-nanodiamine-N,N')bis-(cis-aminedichloroplatimum (II)), CHEMBL2146215 | 1.36
3 | [Bis(aminomethyl)pentamethylenesilane]dichloropaltinum(II), CHEMBL2146202 | 5.38
4 | [Bis(aminomethyl)tetramethylenesilane]dichloropaltinum(II), CHEMBL2146205 | 19.3
5 | [Bis(aminomethyl)tetramethylenesilane]tetrachloropaltinum(IV), CHEMBL2146189 | 2.83
6 | [Bis(aminomethyl)dimethylsilane]dichloroplatinum (II), CHEMBL2146201 | 15.2
7 | cis-Bis[[(trimethylsilyl)methyl]amino]tetrachloroplatinum(IV), CHEMBL2146191 | 3.37
8 | [Bis(aminomethyl)diethylsilane]tetrachloroplatinum(IV), CHEMBL2146203 | 2.03
9 | [Bis(aminomethyl)pentamethylenesilane]tetrachloropaltinum(IV), CHEMBL2146204 | 2.24
10 | [Bis(aminomethyl)dimethylsilane]tetrachloroplatinum(IV), CHEMBL2146190 | 3.12
